Measured values as given in PubChem BioAssay (NCI).
Values joined by “and” are separate entries in the source; they are usually repeats but may differ in a detail not shown here. Equal values may be shown once. About 83,000 compounds went through this panel and 20% of them were active in at least one assay; those are over-represented in the sample as a whole.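 Assay: single dose, 48 h. Readout: percent growth (0 = no net growth; negative = cell death). Active: <10.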 Active and inactive are the calls of the source.

Each compound was assayed on U251 CNS (assay: NCI-60 one-dose screen, 48 h (100 = growth as untreated, 0 = no growth, -100 = all killed)). Conditions: 10 µM unless noted.
Protocol: Growth inhibition of the U251 human tumor cell line is measured as a screen for anti-cancer activity. Cells are grown in 96 well plates and exposed to the test compound for 48 hours. Compounds are tested at a single concentration, which is 10^-5 M for most compounds. The reported endpoint is percent growth (GI% or GIPRCNT), where numbers from 0 - 100% represent growth inhibition, and numbers from -100% - 0 represent cell death. For example, a value of 40 represents 60% growth inhibition. A value of 0 means no net growth occurred over the course of the experiment. A value of -40 indicates 40% of cells at the beginning of the experiment died by the end of the experiment. A value of -100 means all cells are dead at the end of the experiment.
NCI-60 Human Tumor Cell Lines Screen was performed using the standard one-dose NCI protocol, which is described in more detail at https://dtp.cancer.gov/discovery_development/nci-60/default.htm.
Compounds with GIPRCNT values below 10 were considered active. Activity score was based on GIPRCNT using the following formula: […]
Score is 0 for GIPRCNT values of 100 or above, 50 for GIPRCNT values of 0, and 100 for GIPRCNT values of -100.

Structure (SMILES)	growth
CCCCOC(=O)/C=C\C(=O)NC(N)=O	96.4% (inactive)
ClCCOCCOc1ccc(C2CCCCC2)cc1	89.7% (inactive)
COc1ccc(C(=O)CC(c2ccccc2)C(C#N)c2ccccc2)cc1 (stereo not given)	83.2% (inactive)
NC1CCC(C(=O)O)CC1 (stereo not given)	103% (inactive) and 106% (inactive)
CC(=O)NCC(=O)c1ccc([N+](=O)[O-])cc1	102% (inactive)
CC(C)C(C)(C)c1ccc(O)cc1	102% (inactive)
CC(C)(O)C(=O)O	97.9% (inactive)
CN(C)c1ccc(/C=C\C(=O)c2ccccc2)cc1	82.2% (inactive) and 80.6% (inactive)
COc1ccc2cc1Oc1ccc(cc1)C[C@H]1c3cc(c(OC)cc3CCN1C)Oc1c(OC)c(OC)cc3c1[C@H](C2)N(C)CC3	24.2% (inactive)
Cc1cc(-c2cc(C)c(O)c(C)c2)cc(C)c1O	88.6% (inactive)
O=C1OC(C(O)C(O)CO)C(O)=C1O (stereo not given)	104% (inactive) and 92.5% (inactive)
O=[N+]([O-])c1cccc(SSc2cccc([N+](=O)[O-])c2)c1	99.2% (inactive)
CCCCCCCCCCCCCCCCC(C(=O)O)C(O)(CC(=O)O)C(=O)O (stereo not given)	101% (inactive) and 8.93% (active)
Cn1cnc([N+](=O)[O-])c1Sc1ncn[nH]1	108% (inactive)
O=C1c2c(O)ccc(O)c2C(=O)c2c(NCCNCCO)ccc(NCCNCCO)c21	-67% (active) and -99.7% (active)
O=CN1CCCCC1	110% (inactive)
COc1ccc(N/C=C/C2=[N+](C)c3ccccc3C2(C)C)c(OC)c1	91.2% (inactive)
CC(C)NC(=O)N/C=C(\C#N)C(N)=O	114% (inactive)
COc1cc(C(O)C2C(=O)OCC2C2(c3ccc4c(c3)OCO4)SCCCS2)cc(OC)c1OC (stereo not given)	100% (inactive)
N#CC(C#N)N=Nc1ccc(Cl)cc1	88.7% (inactive)

Structure (SMILES)	growth
Oc1ccc(Cc2ccccc2Cl)c(O)c1	96.2% (inactive)
Nc1cc(N)c(N)cc1N	15.6% (inactive)
CC1CCC2(OC1)OC1CC3C4CC=C5CC(O)CCC5(C)C4CCC3(C)C1C2C (stereo not given)	94.8% (inactive)
CCc1cc(C)cc(O)c1	96% (inactive)
Cc1cc2ccccc2cn1	99.4% (inactive) and 103% (inactive)
N#CC(C#N)N=Nc1cc(Cl)ccc1Cl	96.6% (inactive)
O=C1OC(c2ccccc2)=N/C1=C\c1ccccc1	91% (inactive)
Nc1ccc2c(O)cc(S(=O)(=O)O)cc2c1	101% (inactive)
Cc1cc(-c2ccc(N=Nc3ccc4c(S(=O)(=O)O)cc(S(=O)(=O)O)c(N)c4c3O)c(C)c2)ccc1N=Nc1ccc2c(S(=O)(=O)O)cc(S(=O)(=O)O)c(N)c2c1O	97.6% (inactive)
CC1=C/C(O)CC(=O)Cc2nc(co2)C(=O)N2CCC=C2C(=O)OC(C(C)C)C(C)/C=C\C(=O)NC/C=C\1 (stereo not given)	92.9% (inactive)
Cl	102% (inactive)
c1ccc(CNCCNCc2ccccc2)cc1	96% (inactive)
CN1CNC(=O)NC1	118% (inactive) and 87.5% (inactive)
O=c1n(CC2CO2)c(=O)n(CC2CO2)c(=O)n1CC1CO1 (stereo not given)	56.2% (inactive)
C/C(=C\c1ccccc1)c1ccccn1	107% (inactive)
c1ccc2c(c1)OC1OC2Oc2ccccc21	102% (inactive)
Fc1ccc([I+]c2ccc(F)cc2)cc1	66.4% (inactive)
OC1COC(OCc2ccccc2)C(O)C1O (stereo not given)	95.4% (inactive)
Nc1nc(N)c2[nH]cnc2n1	111% (inactive)
CCCCCCCCCCCCCCCc1ccc(N)c(OC2OC(CO)C(O)C(O)C2O)c1 (stereo not given)	89.7% (inactive)
